In the library only some 6.8% were active in any assay of this set; here they are far more common.
Pf Dd2 growth – P. falciparum Dd2 growth inhibitors, primary screen, SYBR Green fluorescence, single dose replicates | AID 1159554, 2015 | 72 h; active compounds read low | activity change, % at 10 µM | hit rate 2.3% among 94,000; in the data active = activity change below about -80%; inconclusive = no clear call, values can overlap the other calls
T cruzi growth-1 – T. cruzi intracellular proliferation inhibitors, primary screen, cell-based, beta-gal Tulahuen parasites, NIH3T3 host, luminescence; AID 624255, 2012; T. cruzi beta-gal in NIH3T3, GalScreen luminescence, 90 h; hit rate 5.9% among 77,000; inhibition, % at 8.34 µM;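 active = mean inhibition above about 93%, with at least 55% of replicates each passing it, limit read from the data, passing the limit was not always enough; inconclusive = only one of those two conditions holds; inactive = neither condition holds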
C diff HTS – C. difficile growth inhibitors, primary screen, HTS; Clostridium difficile clinical isolate growth, OD600, 24 h; active compounds read low; growth activity, negative = inhibition, % at 16 µg/mL (by protocol); hit rate 0.25% among 86,000; AID 1259249, 2017;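 active = mean growth activity at or below -80% and every replicate also at or below -80%; inconclusive = mean at or below -80% but some replicate above -80%; inactive = mean growth activity above -80%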
T cruzi growth-2 – T. cruzi intracellular proliferation inhibitors, confirmation, cell-based, NIH3T3 host, beta-gal parasite, luminescence, cherry-pick; shares compounds with T cruzi growth-1; T. cruzi beta-gal in NIH3T3, GalScreen luminescence, 90 h; inhibition, % at 8.35 µM; hit rate 72% among 5,600; AID 651739, 2012;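 active = mean replicate inhibition above about 95% and at least 55% of replicates individually reaching it, limit read from the data; inconclusive = only one of the two criteria is met; inactive = neither criterion is met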
T cruzi growth-3 – inhibitors of intracellular T. cruzi replication, confirmation, NIH3T3 host cells, beta-gal parasites, cherry-pick, set 2; T. cruzi beta-gal in NIH3T3, GalScreen luminescence, 90 h; shares compounds with T cruzi growth-1; inhibition, % at 2.09 µM; hit rate 21% among 5,600; AID 651740, 2012;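 active = mean inhibition above about 95%, with at least 55% of replicates also reaching it, limit read from the data; inconclusive = meets just one of the two conditions; inactive = meets neither condition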
NIH3T3 tox – cytotoxicity in mouse NIH/3T3 fibroblasts, confirmation, cytotoxicity control for T. cruzi proliferation inhibitor project, cell-based, cherry-pick, single point; NIH/3T3 viability, CellTiter-Glo ATP luminescence, 90 h; hit rate 14% among 5,600; cytotoxicity (signal decrease), % at 8.35 µM; shares compounds with T cruzi growth-1;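 active = mean signal decrease across replicates above about 35% based on untreated-well scatter, with enough replicates individually passing, limit read from the data; inconclusive = no rule stated though some were filed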
NIH3T3 tox 2 – NIH/3T3 fibroblast cytotoxicity, confirmation, cytotoxicity control, cell-based, cherry-pick, single point, set 2. shares compounds with T cruzi growth-1. NIH/3T3 viability, CellTiter-Glo ATP luminescence, 90 h. inhibition, % at 24.9 µM. hit rate 56% among 5,600. AID 651744, 2012;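 active = mean loss of cell viability signal at or above a set limit, and enough replicates individually reaching it; inconclusive = meets only the mean limit or only the replicate share; inactive = meets neither condition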
A number is an active result.

`C[C@@H]1CN([C@H](C)CO)S(=O)(=O)c2ccc(-c3ccncc3)cc2O[C@@H]1CN(C)C(=O)C1CCCCC1` gave Pf Dd2 growth inactive, T cruzi growth-1 inactive and C diff HTS inactive.
`C[C@H](CO)N1C[C@H](C)[C@H](CN(C)Cc2ccc3c(c2)OCO3)Oc2ccc(NC(=O)Nc3ccc4c(c3)OCO4)cc2CC1=O` gave Pf Dd2 growth inactive, T cruzi growth-1 inactive and C diff HTS inactive.
For C[C@H](CO)N1C[C@H](C)[C@@H](CN(C)Cc2cncnc2)Oc2ncc(C#CC3(O)CCCC3)cc2C1=O the results were Pf Dd2 growth inactive, T cruzi growth-1 inactive and C diff HTS inactive.
CO[C@H]1CN(C)C(=O)c2ccc(NC(=O)Cc3ccccc3)cc2OC[C@H](C)NC[C@H]1C was read as Pf Dd2 growth inactive and T cruzi growth-1 inactive.
Screening C/C=C/c1ccc2c(c1)O[C@H](CN(C)Cc1cncnc1)[C@H](C)CN([C@@H](C)CO)S2(=O)=O returned Pf Dd2 growth inactive and C diff HTS inactive.
C[C@@H]1CCCCO[C@@H](CN(C)CC2CCCCC2)[C@H](C)CN([C@H](C)CO)C(=O)c2cc(NC(=O)c3ccccc3)ccc2O1 was read as Pf Dd2 growth inactive, T cruzi growth-1 117, C diff HTS inactive, T cruzi growth-2 112, T cruzi growth-3 inconclusive, NIH3T3 tox inactive and NIH3T3 tox 2 105.
COc1ccccc1C#Cc1ccc([C@H]2[C@@H](CO)N3CCCCN(C(=O)C4CCC4)C[C@@H]23)cc1 was read as Pf Dd2 growth inactive, T cruzi growth-1 106, C diff HTS inactive, T cruzi growth-2 111, T cruzi growth-3 inconclusive, NIH3T3 tox 50 and NIH3T3 tox 2 74.
Screening C[C@@H]1CN([C@H](C)CO)S(=O)(=O)c2ccc(-c3cccc(C#N)c3)cc2O[C@H]1CN(C)C(=O)Nc1ccccc1F returned Pf Dd2 growth inactive, T cruzi growth-1 inactive and C diff HTS inactive.
Screening COc1cccc(NC(=O)N(C)C[C@H]2Oc3ncc(C#Cc4ccncc4)cc3C(=O)N([C@H](C)CO)C[C@H]2C)c1 returned Pf Dd2 growth inactive and C diff HTS inactive.
Screening CC(C)CC#Cc1ccc2c(c1)O[C@H](CN(C)C(=O)C1CCC1)[C@@H](C)CN([C@@H](C)CO)S2(=O)=O returned Pf Dd2 growth inactive, T cruzi growth-1 106, C diff HTS inactive, T cruzi growth-2 107, T cruzi growth-3 inactive, NIH3T3 tox inactive and NIH3T3 tox 2 104.
`Cc1cc(C(=O)Nc2cccc3c2O[C@@H](CN(C)C(=O)NC2CCCCC2)[C@@H](C)CN([C@H](C)CO)C3=O)n(C)n1` gave Pf Dd2 growth inactive, T cruzi growth-1 inactive and C diff HTS inactive.
CN1C(=O)c2cc(NC(=O)C3CC3)ccc2OC[C@@H]2O[C@@H](CC(=O)NCCN3CCCC3)CC[C@H]21 was read as Pf Dd2 growth inactive, T cruzi growth-1 inactive and C diff HTS inactive.
`C[C@H](CO)N1C[C@H](C)[C@@H](CN(C)Cc2ccc(C(F)(F)F)cc2)Oc2ccc(NS(C)(=O)=O)cc2CC1=O` gave Pf Dd2 growth inactive, T cruzi growth-1 118.1, C diff HTS inactive, T cruzi growth-2 109.4, T cruzi growth-3 103.4, NIH3T3 tox inactive and NIH3T3 tox 2 47.3.
Screening O=C(Nc1ccccc1F)N[C@H]1CC[C@H](CC(=O)N2CCCCC2)O[C@@H]1CO returned Pf Dd2 growth inactive and T cruzi growth-1 inactive.
`CN(C)C(=O)[C@H]1[C@H](CO)[C@H]2Cn3c(cccc3=O)[C@H]2N1CC1CCCC1` gave Pf Dd2 growth inactive, T cruzi growth-1 inactive and C diff HTS inactive.
Screening C[C@H]1CCCCO[C@H](CN(C)Cc2ccc(Cl)c(Cl)c2)[C@@H](C)CN([C@@H](C)CO)C(=O)c2cc(NC(=O)Nc3ccc4c(c3)OCO4)ccc2O1 returned Pf Dd2 growth inactive, T cruzi growth-1 inactive and C diff HTS inactive.
Screening C[C@@H]1CN([C@H](C)CO)S(=O)(=O)c2ccc(-c3cncnc3)cc2O[C@H]1CN(C)C(=O)C1CCCCC1 returned Pf Dd2 growth inactive and C diff HTS inactive.
CCCN(C)C[C@H]1OCCCC[C@@H](C)Oc2ccc(NC(=O)C3CCCCC3)cc2C(=O)N([C@@H](C)CO)C[C@H]1C was read as Pf Dd2 growth -81.0, T cruzi growth-1 102.4, C diff HTS inactive, T cruzi growth-2 103.7, T cruzi growth-3 inactive, NIH3T3 tox inactive and NIH3T3 tox 2 inactive.
C[C@@H]1CN([C@H](C)CO)C(=O)c2cc(NC(=O)c3ccccc3)ccc2O[C@@H](C)CCCCO[C@@H]1CN(C)Cc1ccncc1 was read as Pf Dd2 growth inactive, T cruzi growth-1 inactive and C diff HTS inactive.
Screening Cc1c(NC(=O)/C(C#N)=C/c2ccc3ccccc3c2)c(=O)n(-c2ccccc2)n1C returned C diff HTS inactive.
Screening COc1ccccc1C#Cc1ccc2c(c1)O[C@H](CN(C)Cc1ccccc1)[C@@H](C)CN([C@H](C)CO)S2(=O)=O returned Pf Dd2 growth inactive, T cruzi growth-1 114, C diff HTS inactive, T cruzi growth-2 99, T cruzi growth-3 112, NIH3T3 tox inactive and NIH3T3 tox 2 inactive.
`CCCNC(=O)N(C)C[C@H]1Oc2cc(-c3ccccc3)ccc2S(=O)(=O)N([C@H](C)CO)C[C@H]1C` gave Pf Dd2 growth inactive, T cruzi growth-1 inactive and C diff HTS inactive.
`Cc1ccc(S(=O)(=O)Nc2ccc3c(c2)C(=O)N([C@H](C)CO)C[C@@H](C)[C@@H](CN(C)CC2CCCCC2)OCCCC[C@H](C)O3)cc1` gave Pf Dd2 growth inactive, T cruzi growth-1 inactive and C diff HTS inactive.
Screening COc1ccc(CN(C)C[C@H]2OCCCC[C@H](C)Oc3ccc(NC(=O)C4CCCCC4)cc3C(=O)N([C@H](C)CO)C[C@H]2C)cc1 returned Pf Dd2 growth inactive, T cruzi growth-1 107, T cruzi growth-2 inactive, T cruzi growth-3 inactive, NIH3T3 tox inactive and NIH3T3 tox 2 26.
`COc1ccccc1CN1CC[C@@H]2[C@H]1c1cc(C#Cc3ccccc3)ccc1N[C@@H]2CO` gave Pf Dd2 growth inactive, T cruzi growth-1 inactive and C diff HTS inactive.
COc1ccc(S(=O)(=O)N(C)C[C@H]2Oc3c(NC(=O)Nc4cccc5ccccc45)cccc3C(=O)N([C@H](C)CO)C[C@H]2C)cc1 was read as Pf Dd2 growth -83, T cruzi growth-1 128, C diff HTS inactive, T cruzi growth-2 inactive, T cruzi growth-3 inactive, NIH3T3 tox inactive and NIH3T3 tox 2 29.
